Compound activity deposited in PubChem BioAssay by National Center for Advancing Translational Sciences (NCATS).
SARS PLP yeast = blocks SARS-CoV papain-like protease in a yeast assay. S. cerevisiae expressing SARS-CoV PLpro, growth rescue. Potency, µM (doses to about 32.9 µM), for inactives: at the top dose activity, positive = growth rescue, hits mostly activators. actives 0.19% (n = 330,000); further: potency means the concentration at half of the fitted maximal effect; 0% is about no effect; nearly all actives have a fitted effect of over 55% in size
NS1 inh = influenza NS1 inhibition; Potency, µM (titrated, usually from 46.1 µM), for inactives: at the top dose activity, positive = more growth; actives 0.4% (n = 270,000); further: potency means the concentration at half of the fitted maximal effect; actives are rising curves; nearly all actives have a fitted effect of over 50% in size
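In this qHTS, NS1 from influenza A is expressed in budding yeast, where it slows growth. Cells are switched from glucose to 2% galactose medium (pH 6.0, -URA), treated with compound, and growth recovery is read at OD600.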
Shiga inhibitor = inhibitors of Shiga toxin in Vero cells | inhibition, % at 38.7 µM | actives 9.2% (n = 290,000) | Vero cells, Shiga toxin protein synthesis inhibition reporter; in the data active means inhibition mostly above about 28%, no sharp cut-off; inactive means mostly below about 43%; further: 0% is about no effect
CHX counter = counter-screen for Shiga toxin inhibitors: cycloheximide protein synthesis inhibition; AID 2314; max response, %; cell reporter, cycloheximide protein synthesis inhibition counterscreen; actives 12% (n = 300,000); in the data active means max response mostly above about 13%, no sharp cut-off; inactive means mostly below about 14%; further: read at 38.3 µM for the half of the compounds with a filed dose; 0% is about no effect
Pf growth 96h = P. falciparum growth inhibition at 96 hour, primary screen for plastid delayed-death inhibitors; Potency, µM (top dose mostly 28.7 µM), for the others: top-dose activity change, negative = inhibition, actives largely listed as inhibitors; P. falciparum luciferase reporter growth, 96 h; actives 6.9% (n = 320,000); active means well fitted inhibition curve with a large enough effect; inconclusive means small, poorly fitted or top-dose-only effect, or another doubt; inactive means no such curve, though single readings can be large or run the other way; further: potency means the concentration at half of the fitted maximal effect; on the % scale 0 is the no-effect control and ±100 the full control effect
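Plates of compound plus infected erythrocytes (2% hematocrit, 0.05% parasitemia final) incubate 96 hours, 37 C, 5% CO2. Detection reagent added; reduced luminescence from the parasites' luciferase reporter flags inhibition.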
Pf growth 48h = inhibits P. falciparum growth in the first generation, 48 h | AID 504832 | Potency, µM (doses to about 28.7 µM), for the others: at the highest dose activity change, negative = inhibition, hits mostly inhibitors | P. falciparum luciferase growth in erythrocytes, 48 h | actives 5.9% (n = 310,000); active means well fitted inhibition curve with a large enough effect; inconclusive means small, poorly fitted or top-dose-only effect, or another doubt; inactive means no such curve, though single readings can be large or run the other way; further: potency means the concentration at half of the fitted maximal effect; on the % scale 0 is the no-effect control and ±100 the full control effect
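Luminescence readout; reporter = integrated firefly luciferase in P. falciparum. RBC culture at 2% hematocrit, 0.1% parasitemia final, 37 C/5% CO2; decreased signal taken as growth inhibition.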
* = called active by the depositor; ? = inconclusive; . = no result shown; [ ] = remark or other dose. The list is not random: actives were taken first. Their share in the collection is about 21%. Unless noted, the call rests on the fitted dose curve.

SMILES	SARS PLP yeast	NS1 inh	Shiga inhibitor	CHX counter	Pf growth 96h	Pf growth 48h
C[C@H](Br)CN(C[C@H](C)Br)c1ccc2c(c1)Cc1ccccc1-2	.	-13%	.	.	.	.
COc1ccc(NC(=O)CSc2nc3ccsc3c(=O)n2CCC(=O)O)c(OC)c1	1%	11%	-3	-2	96%	10%
O=C(CCc1ccccc1)Nc1ccc(Cl)cn1	?	-21%	134*	46*	14%	82%
CC1(C)CC(=O)C(/C=N/c2ncccc2C(=O)O)=C(O)C1	10%	2%	79	8	-5%	.
CCN(CC(=O)Nc1ccccc1OC)C(=O)CN1C(=O)NC(C)(c2ccccc2)C1=O (stereo not drawn)	2%	.	.	.	-20%	-27%
COc1ccc2c(c1)C(=O)CC(c1ccccc1F)O2 (stereo not drawn)	-14%	-3%	36*	13*	6%	-5%
CCOC(=O)c1cnc2ccc(OC)cc2c1NCc1ccccc1	-19%	-22%	-10	-2	?	12µM*
Cc1ccc(NC(=O)c2ccc(N3CCCC3=O)cc2)cc1S(=O)(=O)N1CCCCC1	0%	.	.	.	0.37µM*	?
COC(=O)c1sccc1NC(=S)Nc1cc(C)cc(C)c1	0%	10%	-4	-3	10µM*	18%
N#Cc1cccc(NC(=O)CC2CCCC2)c1	1%	-3%	20	13	2%	-11%
Cc1ccc(O)c(C(=O)CC(=O)c2ccc(C(C)(C)C)cc2)c1	1%	21%	.	23*	?	?
C/C(=N\NC(=O)c1nnn(-c2nonc2N)c1-c1ccc2c(c1)OCO2)c1cccs1	1%	3%	14	11	12µM*	?
Cc1ccc(Nc2cc(C)nc3ncnn23)cc1	4%	-2%	3	3	?	3.7µM*
O=C(CO)C(O)C(O)C(O)CO (stereo not drawn)	8%	.	-1	-3	14%	?
Nc1cc2nc3ccccc3oc-2cc1=O	-6%	-64%	42*	28*	4.7µM*	4.7µM*
CC(=O)OC1C(OC(C)=O)N(C(C)=O)C(=O)N1C(C)=O (stereo not drawn)	2%	-2%	-8	-1	9.3µM*	-4%
Cc1c(C(=O)Nc2ccc(Cl)cc2)c2ccccn2c1C(=O)c1ccc(F)cc1	2%	10%	-8	-5	?	.
Cc1cc(=O)oc2cc(OC(C)C(=O)NC3CCCC3)ccc12 (stereo not drawn)	0%	-43%	2	-3	?	-11%
Cc1cc2c(s1)c1c(C)nn(Cc3ccc(F)cc3)c(=O)c1n2C	4%	.	.	.	14%	0%
CCOC(=O)c1[nH]c2ccccc2c1NC(=O)Nc1ccc(OC)cc1	0%	10%	11	9.9*	20%	21%
CCc1ccc(OCC(=O)NC(NC(=S)Nc2ccccc2C)C(Cl)(Cl)Cl)cc1 (stereo not drawn)	11%	11%	-6	-5	?	?
NS(=O)(=O)c1ccc(N=NN2CCCCC2)cc1	-1%	0%	56*	52*	34%	65%
CCCn1nnc(NC(=O)Cc2ccc(Cl)cc2)n1	5%	-7%	17	-2	-22%	-2%
Fc1ccc(-n2c(-c3ccc4c(c3)OCO4)n[nH]c2=S)cc1Cl	-3%	12%	13	11*	46%	92%
N#Cc1ccccc1OCC(=O)OCC(=O)NC1CCCC1	3%	.	.	.	-3%	13%
SMILES	SARS PLP yeast	NS1 inh	Shiga inhibitor	CHX counter	Pf growth 96h	Pf growth 48h
Cc1cccn2c(=O)c(/C=C(\C#N)S(=O)(=O)c3ccccc3)c(N3CCCCC3)nc12	1%	5%	-29	1	?	?
Cc1ccc(C)c(NC(=O)CCC(=O)NNC(=O)COc2cc(C)ccc2C)c1	-1%	6%	-3	1	8%	-1%
COC(=O)C1CCN(C(=O)/C=C/c2ccccc2)CC1	13%	4%	41*	18	?	253%
O=C1c2ccccc2C(=O)N1Cc1nc(-c2cccnc2)no1	.	0%	.	.	.	.
C[C@@H]1C=CC(=O)O[C@@H]1c1ccc(C(F)(F)F)cc1	-14%	-49%	3	-3	2.3µM*	?
CC(=O)Nc1ccc2c(c1)N(C(C)=O)c1ccccc1CC2	0%	6%	-11	-1	?	?
COc1ccc(C)cc1NC(=O)N1CCC(CO)(CC2CCCCO2)CC1 (stereo not drawn)	0%	-1%	11	-3	?	-6%
NC(=O)c1ccc(NC(=O)c2cnc3ccccc3n2)cc1	0%	-3%	80*	37*	96%	88%
COc1ccc(C(=O)COC(=O)c2ccco2)cc1	-3%	0%	50*	43*	4%	3%
CCC(=O)Nc1cccc(NC(=O)c2ccc(Br)cc2)c1	-3%	-1%	0	14*	41%	31%
COc1cccc(CC(=O)Nc2cc(C(F)(F)F)ccc2N2CCCC2)c1	2%	10%	2	-2	13µM*	?
O=C1c2ccccc2C(=O)C1c1ccccn1	0%	-5%	34	30*	136%	103%
CCOC(=O)c1cn(-c2c(Cl)cccc2Cl)c2cc(Cl)c([N+](=O)[O-])cc2c1=O	13%	-2%	-16	-5	8.3µM*	13µM*
COC(=O)c1c(C)nc(C)c(C(=O)OC)c1-c1ccccc1[N+](=O)[O-]	.	.	1	-6	.	.
c1ccc2sc(NN=C3CCCCCC3)nc2c1	-2%	-7%	68	33*	-23%	-41%
O=C(CCc1ccc(S(=O)(=O)NCc2ccccc2)cc1)NCc1ccco1	14%	4%	21	1	-27%	0%
COc1ccc(NC(=O)CN2CCN(C(C)=O)CC2)cc1S(=O)(=O)N1CCOCC1	3%	.	.	.	.	.
Cc1cc(Cl)nc2ccc(Cc3ccc4nc(Cl)cc(C)c4c3)cc12	0%	0%	-8	6	?	2.6µM*
CC(C)Oc1cccc(C2NC(=O)c3ccccc3O2)c1 (stereo not drawn)	3%	0%	47	17	?	3%
